# Assay results as given in ChEMBL document CHEMBL3988442, “University of Dundee, Small-Polar-MMV Screening Library” (2021).
# Among all 66,000 compounds or so, about 960 (1.5%) showed an effect of 50% or more. Only a selection was taken, and strong results are over-represented in it overall.
# System: Trypanosoma brucei
# Experiment: Trypanosoma brucei 72 hour study
# Assay type: functional, organism-based
# Parameters: scale not given: in the data most compounds retested in dose-response had high values
compound,measurement,setting,value
CCCN(Cc1cccnc1)C1CC(C)(C)NC(C)(C)C1.O=C(O)CC(O)(CC(=O)O)C(=O)O,Percent Effect,"30.3 µM, […]",3.437%
CC(C)(C)NC(=O)CN1CCNCC1.Cl.Cl,Percent Effect,"30 µM, 30.03 µM",-49.47%
Cc1ccc(CNCc2cccc3cccnc23)c(OC2CCOC2)c1 (stereo unspecified),Percent Effect,"30 µM, 30.03 µM",98.1%
COc1ccc(C2Nc3cc(Cl)ccc3C3=NCCN32)cc1O (stereo unspecified),Percent Effect,"30.3 µM, […]",12.75%
CC1=C[C@@H](CN2CCOCC2)[C@H](C(C)C)C[C@H]1Cc1nnc(C)o1,Percent Effect,"30 µM, 30.03 µM",60.87%
COCCN1CCC(CNC(=O)c2cc(C)cc(C)c2)C1 (stereo unspecified),Percent Effect,"30 µM, 30.03 µM",28.41%
CC(C)Oc1cccc(-c2nc3c([nH]2)CCCNC3=O)c1,Percent Effect,"30 µM, 30.03 µM",-40%
CC(C)CCN(C)Cc1nc2c(cnn2C)c(=O)[nH]1,Percent Effect,"30.3 µM, […]",0.4486%
CCS(=O)(=O)N1Cc2ccccc2CC1C(=O)OCc1cc(C)no1 (stereo unspecified),Percent Effect,"30 µM, 30.03 µM",-34.32%
O=C(Nc1cccc(CN2CCOC2=O)c1)N1CCSCC1,Percent Effect,"30 µM, 30.03 µM",53.61%
Fc1ccc(-c2nccnc2C2CCCNC2)cc1 (stereo unspecified),Percent Effect,"30.3 µM, […]",-3.462%
Cc1ccc(O[C@@H]2C[C@H]3CN(C(=O)c4cccnc4)CCN3C2)cc1.O=C(O)C(F)(F)F.O=C(O)C(F)(F)F,Percent Effect,"30 µM, 30.03 µM",12.8%
Cc1cc(COC(=O)[C@@H]2Cc3ccccc3CN2S(C)(=O)=O)no1,Percent Effect,"30 µM, 30.03 µM",77.9%
CSc1sc(NC(=O)C2CCCN(C(N)=O)C2)nc1C (stereo unspecified),Percent Effect,"30 µM, 30.03 µM",-35.12%
NCC1CN(C(=O)Cn2ncc(N3CCCCC3)cc2=O)CCO1 (stereo unspecified),Percent Effect,"30.3 µM, […]",7.872%
Cc1ccc(C)c(-n2cc(CN3CCOCC3)c(-c3ccccc3)n2)c1,Percent Effect,"30.3 µM, […]",5.174%
Cl.Fc1ccc(-c2cnc(C3CCCN3)cn2)cc1 (stereo unspecified),Percent Effect,"30.3 µM, […]",19.97%
CN1CCC(CCc2ccnc(NC(=O)c3ccccn3)c2)CC1,Percent Effect,"30.3 µM, […]",24.76%
Cl.Fc1cccc(F)c1Cn1c(C2CCNCC2)cc2cccnc21,Percent Effect,"30.3 µM, […]",90.9%
CCn1c(CN2CCC(O)(c3ccc4c(c3)OCO4)CC2)cnc1SC.O=C(O)CC(O)(CC(=O)O)C(=O)O,Percent Effect,"30.3 µM, […]",-5.268%
Cc1cnn(C2CN(Cc3noc(C4CC4)n3)C2)c1,Percent Effect,"30.3 µM, […]",-128.4%
Cc1ccccc1N1CCN(c2nc(N(C)C)nc3c2CCNC3)CC1,Percent Effect,"30 µM, 30.03 µM",-31.91%
Cl.O[C@@H]1CN(Cc2ccc(F)cc2)CC[C@H]1NCc1ccccn1,Percent Effect,"30.3 µM, […]",5.839%
CNC(=O)NC(=O)CN1CCCC(Cc2ccccc2OC)C1 (stereo unspecified),Percent Effect,"30.3 µM, […]",26.83%
CSc1ccc(C(CN)N2CCc3sccc3C2)cc1 (stereo unspecified),Percent Effect,"30 µM, 30.03 µM",-3.703%
COc1cccc(-c2cc(NCCN(C)C)nc3[nH]ccc23)n1,Percent Effect,"30.3 µM, […]",96.05%
Fc1ccc(CN2CCC3(CCCN(c4nncs4)C3)C2)cc1.O=C(O)C(F)(F)F (stereo unspecified),Percent Effect,"30.3 µM, […]",-195.3%
CN(C)CC1COCCN1C(=O)C1(c2cccs2)CCCC1.O=CO (stereo unspecified),Percent Effect,"30.3 µM, […]",99.83%
CC(C)CN1CCC(NC(=O)c2ccc(F)cc2Cl)CC1,Percent Effect,"30 µM, 30.03 µM",-22.52%
COc1ccnc(NC(=O)c2ccsc2)c1,Percent Effect,"30 µM, 30.03 µM",14.39%
O=C(Nc1cnccn1)[C@@H]1CCO[C@@H]2CCN(Cc3ccsc3)C[C@@H]21.O=C(O)C(F)(F)F,Percent Effect,"30.3 µM, […]",-603.1%
COc1cc2c(cc1CNC(Cc1cccs1)c1nccs1)OCO2.Cl (stereo unspecified),Percent Effect,"30.3 µM, […]",-17.08%
CCC(=O)N1CCN(C(=O)CCn2cc(Cl)cn2)[C@H]2CS(=O)(=O)C[C@H]21,Percent Effect,"30 µM, 30.03 µM",35.1%
Cc1cnc2c(c1NCc1ccc3c(c1)OCO3)c(=O)n(C)c(=O)n2C,Percent Effect,"30 µM, 30.03 µM",-27.04%
O=C1CN(C(=O)[C@H]2CC[C@]3(CC2)CNC(=O)c2ccccc2O3)CCN1,Percent Effect,"30.3 µM, […]",-6.646%
CC(NC(=O)NCCCN1CCCCCC1=O)c1nncn1C (stereo unspecified),Percent Effect,"30.3 µM, […]",-29.33%
CCN(Cc1ccco1)C(=O)c1cc(OC)c2c(c1)OCCO2,Percent Effect,"30 µM, 30.03 µM",34.74%
c1cnc(N2CCC3(CCCN(CC4CCCCC4)C3)C2)cn1 (stereo unspecified),Percent Effect,"30.3 µM, […]",-7.519%
CCc1ccc(CN2Cc3nccn3CC(CN3CCOCC3)C2)o1.O=C(O)C(F)(F)F.O=C(O)C(F)(F)F.O=C(O)C(F)(F)F (stereo unspecified),Percent Effect,"30 µM, 30.03 µM",29.13%
Cl.c1nnc(Nc2cncc(C3CCCN3)n2)s1 (stereo unspecified),Percent Effect,"30.3 µM, […]",-8.347%
O=C(COC[C@@]12CCC[C@@H]1CN(C1CCCC1)C2)N1CCCC1.O=C(O)C(F)(F)F,Percent Effect,"30.3 µM, […]",-80.12%
CSc1ccc(CNC(c2ccccc2F)c2nccn2C)cc1.Cl (stereo unspecified),Percent Effect,10 µM,-81.16%
CN(C)C(=O)Cc1ccccc1NCc1cccc2cccnc12,Percent Effect,"30.3 µM, […]",4.964%
CN(C)C(=O)Cc1ccccc1NCc1cc(C#N)ccc1F,Percent Effect,"30.3 µM, […]",-2.182%
CN(C)C(=O)Cc1ccccc1NCc1cccc(F)c1F,Percent Effect,"30.3 µM, […]",97.11%
CN(C)CCNC(=O)c1sccc1N(C)S(=O)(=O)c1ccc(Cl)cc1,Percent Effect,"30 µM, 30.03 µM",-35.26%
COc1ccc(-c2ccccc2CCN)c(OC)c1OC,Percent Effect,"30 µM, 30.03 µM",106.1%
COc1ccc(-c2ccccc2CN)c(OC)c1,Percent Effect,"30 µM, 30.03 µM",-56.26%
COc1ccc(-c2cc(CN)ccc2F)c(OC)c1OC,Percent Effect,"30.3 µM, […]",-22.81%
CO[C@H]1CCN(Cc2ccoc2)C[C@@H]1Cc1ccccc1.O=C(O)C(F)(F)F,Percent Effect,"30.3 µM, […]",-12.49%
C[C@@H]1C[C@@H]2CCN(C(=O)c3ccncn3)C[C@H]2O1,Percent Effect,"30 µM, 30.03 µM",-27.33%
COc1cc(N2CCC3(CCCN(C(=O)c4cnccn4)C3)C2)ncn1.O=C(O)C(F)(F)F (stereo unspecified),Percent Effect,"30 µM, 30.03 µM",-22.02%
O=C(NCCCO)c1cc(-c2ccc3c(c2)CCO3)n[nH]1,Percent Effect,"30 µM, 30.03 µM",-14.14%
O=C(NCCN1CCOCC1)c1cc(-c2ccc3c(c2)CCO3)n[nH]1,Percent Effect,"30 µM, 30.03 µM",31.8%
O=C(NCCCN1CCOCC1)c1cc(-c2ccc3c(c2)CCO3)n[nH]1,Percent Effect,"30 µM, 30.03 µM",57.45%
O=C(NCc1nnc2n1CCCCC2)N(CC1CCOC1)C1CC1 (stereo unspecified),Percent Effect,"30 µM, 30.03 µM",-56.14%
CNc1cc2c(nn1)CCN(C(=O)c1cccc3c1OCCO3)C2,Percent Effect,10 µM,-31.25%
COc1ccc(CN2CCC(CO)(Cc3ccc(Cl)cc3)CC2)c(O)c1,Percent Effect,"30.3 µM, […]",-63.01%
COc1cccc(CN2CCC(CO)(Cc3ccc(Cl)cc3)CC2)c1O,Percent Effect,"30.3 µM, […]",102.9%
OCC1(Cc2ccc(Cl)cc2)CCN(Cc2ccccc2O)CC1,Percent Effect,"30.3 µM, […]",-146.1%
CC(C)CNC(=O)[C@H]1C[C@@H]2CN(C(=O)Nc3ccc(F)cc3)C[C@H]1O2,Percent Effect,"30 µM, 30.03 µM",-34.27%
O=S(=O)(c1ccccc1)N1CCC2(CCCN2Cc2ccccc2Cl)C1 (stereo unspecified),Percent Effect,"30.3 µM, […]",33.63%
O=S(=O)(c1ccccc1)N1CCC2(CCCN2Cc2ccc(Cl)cc2)C1 (stereo unspecified),Percent Effect,"30.3 µM, […]",61.41%
O=S(=O)(c1ccccc1)N1CCC2(CCCN2Cc2cccc(F)c2)C1 (stereo unspecified),Percent Effect,"30.3 µM, […]",56.8%
CCS(=O)(=O)N1CCCC2(CCCN2Cc2cccc(F)c2)C1.O=C(O)C(F)(F)F (stereo unspecified),Percent Effect,"30 µM, 30.03 µM",-82.26%
O=C(O)C(F)(F)F.O=S(=O)(c1ccccc1)N1CCC2(CCCN2Cc2cccc(Cl)c2)C1 (stereo unspecified),Percent Effect,"30 µM, 30.03 µM",-34.57%
O=C(O)C(F)(F)F.O=C(O)C(F)(F)F.O=S(=O)(c1ccccc1)N1CCC2(CCCN2Cc2cccnc2)C1 (stereo unspecified),Percent Effect,"30.3 µM, […]",-446.5%
O=C(C1CC1)N1CCC2(CCN2Cc2ccc(F)cc2)C1.O=C(O)C(F)(F)F (stereo unspecified),Percent Effect,"30.3 µM, […]",-12.66%
Cc1cccnc1CN1CC[C@H](Oc2cccc(F)c2)[C@@](C)(O)C1,Percent Effect,"30.3 µM, […]",-17.61%
O=C1CC(NS(=O)(=O)c2ccc(Br)cc2)CN1 (stereo unspecified),Percent Effect,"30 µM, 30.03 µM",-19.04%
CN(C(=O)CCc1ccncc1)C1CCCN(CCc2ccccc2)C1 (stereo unspecified),Percent Effect,"30 µM, 30.03 µM",2.42%
CN(C(=O)CSc1ccccn1)C1CCCN(CCc2ccccc2)C1 (stereo unspecified),Percent Effect,"30 µM, 30.03 µM",106.3%
CC(C)C(=O)NCC(=O)N(C)C1CCCN(CCc2ccccc2)C1 (stereo unspecified),Percent Effect,"30.3 µM, […]",1.246%
Cn1cc(C(=O)NC(Cn2cccn2)C(C)(C)C)cn1 (stereo unspecified),Percent Effect,"30.3 µM, […]",-4.857%
CC(C)(C)C(Cn1cccn1)NC(=O)c1ccco1 (stereo unspecified),Percent Effect,"30.3 µM, […]",101.2%
CCn1nccc1C(=O)NC(Cn1cccn1)C(C)(C)C (stereo unspecified),Percent Effect,"30.3 µM, […]",-6.087%
CC(CNC(=O)CCCn1cncn1)N1CCc2ccccc2C1 (stereo unspecified),Percent Effect,"30 µM, 30.03 µM",-32.01%
CCCC(=O)Nc1sc(C(=O)OCC)c(C)c1C#N,Percent Effect,"30 µM, 30.03 µM",19.97%
Cc1sc(NC(=O)CN(C)S(C)(=O)=O)c(C#N)c1C,Percent Effect,"30 µM, 30.03 µM",51.13%
CCOC(=O)c1sc(NC(=O)CN(C)S(C)(=O)=O)c(C#N)c1C,Percent Effect,"30 µM, 30.03 µM",-8.874%
Cl.O=C(Nc1nc2c(s1)CNCC2)NC1CCCC1,Percent Effect,"30 µM, 30.03 µM",-50.11%
Cl.NC(C(=O)N1CCSc2ccccc2C1)c1ccccc1 (stereo unspecified),Percent Effect,"30 µM, 30.03 µM",1.138%
Cc1nn2c(-c3snnc3C)nnc2s1,Percent Effect,"30 µM, 30.03 µM",-55.36%
COCCC(=O)N1CC2(CCN(Cc3cccc(Cl)c3)CC2)C1.O=C(O)C(F)(F)F,Percent Effect,"30 µM, 30.03 µM",-25.19%
Cc1nnc(N2CC[C@H]3C[C@@H](C(=O)N4CCCC4)O[C@H]3C2)s1.O=C(O)C(F)(F)F,Percent Effect,"30.3 µM, […]",-391.5%
O=C(Nc1ccc(OC2CCCC2)cc1)C1CCCN1c1nccs1 (stereo unspecified),Percent Effect,"30.3 µM, […]",83.44%
O=C(Nc1cccc(F)c1)C1CCCN1c1nccs1 (stereo unspecified),Percent Effect,"30.3 µM, […]",1.599%
O=C1NCc2ccc(NC(=O)C3CCCN3c3nccs3)cc21 (stereo unspecified),Percent Effect,"30 µM, 30.03 µM",23.55%
O=C(N1CCOCC1)[C@@]12CCO[C@@H]1CCN(CC1CCCC1)C2.O=C(O)C(F)(F)F,Percent Effect,"30 µM, 30.03 µM",-11.27%
CN(Cc1cccc(F)c1)C(=O)CS(=O)(=O)Cc1ccc(Cl)c(Cl)c1,Percent Effect,"30.3 µM, […]",45.42%
CN(Cc1cccc(F)c1)C(=O)CS(=O)(=O)Cc1c(Cl)cccc1Cl,Percent Effect,"30.3 µM, […]",83.04%
Cc1ccccc1CS(=O)(=O)CC(=O)N(C)Cc1cccc(F)c1,Percent Effect,"30.3 µM, […]",-71.65%
CCOc1nnc(CN(C)CC2CCCN2c2cccnn2)s1 (stereo unspecified),Percent Effect,"30 µM, 30.03 µM",2.197%
O=C(O)C(F)(F)F.O=C(O)C(F)(F)F.O=C(c1cnc2n1CCN(Cc1ccccc1)C2)N1CCCC1,Percent Effect,"30.3 µM, […]",-305.8%
NC1CCN(C2CCN(c3ccc(-c4ccco4)cc3)CC2)CC1,Percent Effect,"30.3 µM, […]",-49.5%
COc1ccc(N2CCC(N3CCOC(C(F)(F)F)C3)CC2)cc1 (stereo unspecified),Percent Effect,"30 µM, 30.03 µM",-19.82%
O=C(O)c1ccccc1C1CCN(C2CCN(c3ccccc3)CC2)C1 (stereo unspecified),Percent Effect,"30.3 µM, […]",-16.4%
CCc1cccc(N2CCC(NC(=O)c3ccco3)CC2)c1,Percent Effect,10 µM,-6.636%
same,Percent Effect,"30.3 µM, […]",-4.063%
CNC1CCN(C2CCN(c3ccc(-c4ccco4)cc3)CC2)CC1,Percent Effect,"30.3 µM, […]",100.1%
NCC1CCN(C2CCN(c3ccc(-c4ccco4)cc3)CC2)C1 (stereo unspecified),Percent Effect,"30.3 µM, […]",100.4%
